The subject of assay [1] is XIP peptide (Xip251-270) binding. Nature of the assay: XIP fragment 251-270 binding compounds – biochemical, small-molecule microarray, fluorescence 635/667 nm, 0.1 µg/mL protein, primary screen (AID 1182). The settings on record: fluorescent protein binding, 635 nm, higher = more signal, called active from +8 up or from −8 down.
In a further assay the test system is XIP peptide (Xip251-270). Nature of the assay: compounds binding XIP fragment 251-270 – biochemical, small-molecule microarray, fluorescence 635/667 nm, 0.5 µg/mL protein, primary screen (AID 1183). The following applies: fluorescence 635 nm, higher = more signal.
Assay [2] in a line: blood-stage malaria parasite viability loss – strain 3D7, DAPI fluorescence, 100 nL, primary screen (AID 1184).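 Also: parasites grown inside human red blood cells in medium with human serum.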 The following applies: P. falciparum 3D7 growth, 3 d, higher = more signal.
Assay [3] deals with Homeobox protein Hox-A13 (Mus musculus) (UniProt Q62424). In words: disruptors of Hoxa13 oligonucleotide interaction – biochemical, fluorescence polarization, labeled oligonucleotide, primary screen (AID 1185). The settings on record: Hoxa13:DNA binding, 15 min, higher = more signal, called active from +8 up or from −8 down. A general note: Fluorescence polarisation rises when a labelled molecule tumbles more slowly, as on binding a larger partner.

The values that follow come from PubChem BioAssay.

Active and inactive are the calls of the source.

Chain of Homeobox protein Hox-A13 (Mus musculus) (Q62424 whole entry, looked up): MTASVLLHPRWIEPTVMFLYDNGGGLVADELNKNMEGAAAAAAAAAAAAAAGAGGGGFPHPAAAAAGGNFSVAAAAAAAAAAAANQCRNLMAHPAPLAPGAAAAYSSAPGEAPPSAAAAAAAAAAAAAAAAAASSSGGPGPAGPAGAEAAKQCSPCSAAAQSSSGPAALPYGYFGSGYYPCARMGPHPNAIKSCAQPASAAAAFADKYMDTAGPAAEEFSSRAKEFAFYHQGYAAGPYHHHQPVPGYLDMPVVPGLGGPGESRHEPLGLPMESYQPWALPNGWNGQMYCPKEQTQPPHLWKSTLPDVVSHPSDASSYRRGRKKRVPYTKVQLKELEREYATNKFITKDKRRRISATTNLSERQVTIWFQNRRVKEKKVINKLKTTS

For `CC(C)(C)N1C(=O)[C@H]2[C@H]3[C@H](O)[C@H](O)CC(=NOC[C@@H](O)COCc4ccco4)[C@H]3CC[C@H]2C1=O`, the results for the composite z-score (in assay [1]; in the assay with XIP peptide (Xip251-270)) were 0.0133 (inactive) and 0.72, respectively. For the same molecule, the z-score in assay [2] is -0.62; in assay [3], 0.976 (inactive).

`CC1(C)O[C@H]2OC([C@H](O)CON3C(=O)c4ccccc4C3=O)[C@H](O)[C@H]2O1` (stereo not given in full): the composite z-score in assay [1] was -0.592 (inactive); in the assay on XIP peptide (Xip251-270), 0.291. For the same molecule, the results for the z-score in assay [2] and in assay [3] were 0.696 and 0.366 (inactive), respectively.

Take `CCOC(=O)NN=C1C[C@@H](O)[C@@H](O)[C@@H]2[C@@H]3C(=O)N(CC)C(=O)[C@@H]3CC[C@H]12`: the composite z-score in assay [1] was 0.124 (inactive); in the assay with XIP peptide (Xip251-270), -0.379. For the same molecule, the z-score in assay [2] was 0.613; in assay [3], 0.368 (inactive).

As to `COC(=O)[C@H](C)NC(=O)CCC1CC(OC(=O)NCc2ccc3c(c2)OCO3)CC2(CCCC(COC(=O)NCCC(C)C)O2)O1` (stereo not given in full), the composite z-score in assay [1] was 1.11 (inactive); in the assay with XIP peptide (Xip251-270), 0.106. Also, the z-score is -0.489 in assay [2] and -6.3 (inactive) in assay [3].

Regarding `CCOC(=O)[C@H](Cc1ccccc1)NC(=O)CCC1CC(OC(=O)NCc2cccc3ccccc23)CC2(CCCC(COC(=O)NCCc3ccccc3OC)O2)O1` (stereo not given in full), the figures for the composite z-score (in assay [1]; in the assay with XIP peptide (Xip251-270)) were 0.248 (inactive) and 0.374, respectively. In addition, the z-score was -1.95 in assay [2] and -0.95 (inactive) in assay [3].

Regarding `C[C@@H]1C=CCC(=O)OC[C@H](C)C(=O)N[C@@H](Cc2ccccc2)C(=O)OC1`, the composite z-score is -0.478 (inactive) in assay [1] and -0.0947 in the assay with XIP peptide (Xip251-270). Besides, the results for the z-score in assay [2] and in assay [3] were -1.55 and 2.57 (inactive), respectively.

Turning to `O=C1C=C[C@@H](O)[C@@H]2[C@@H]3C(=O)N(Cc4ccccc4)C(=O)[C@@H]3CC[C@@H]12`, the composite z-score in assay [1] was 0.771 (inactive); with XIP peptide (Xip251-270) it was -0.0049. Moreover, the z-score is -0.0141 in assay [2] and 0.291 (inactive) in assay [3].

As for `CON=C(C)CCN1CCCc2nc(C)c(C)cc21`, the composite z-score was -0.0879 (inactive) in assay [1] and 0.428 in the assay with XIP peptide (Xip251-270). The z-score is -0.18 in assay [2] and -7.51 (inactive) in assay [3].

As to `CC(C)CON=C1C[C@@H](O)[C@@H](O)[C@@H]2[C@@H]3C(=O)N(Cc4ccccc4)C(=O)[C@@H]3CC[C@H]12`, the composite z-score in assay [1] is -0.0404 (inactive); in the assay with XIP peptide (Xip251-270), 0.106. In addition, the z-score in assay [2] is -1.65; in assay [3] it was -2.34 (inactive).

For the molecule `C#CCCCON=C1C[C@@H](O)[C@@H](O)[C@@H]2[C@@H]3C(=O)N([C@@H](C)c4ccccc4)C(=O)[C@@H]3CC[C@@H]12`, the composite z-score is -0.406 (inactive) in assay [1] and -0.125 in the assay with XIP peptide (Xip251-270). Also, the z-score in assay [2] is -0.913; in assay [3] it was -2.28 (inactive).

Take `CCOC(=O)CCN1C(=O)[C@H]2[C@H]3[C@H](O)[C@H](O)CC(=NNC(=O)OCC)[C@H]3CC[C@H]2C1=O`: the composite z-score in assay [1] is 3.24 (inactive); in the assay on XIP peptide (Xip251-270), -0.397. Besides, the z-score in assay [2] is -1.58; in assay [3] it was -4.5 (inactive).

On to `C[C@@H]1CC[C@H]2C(=O)N3[C@@H](CC[C@@H](C)[C@@H]3c3ccc(Br)cc3)C(=O)N2[C@H]1c1ccc(Br)cc1`, for which the composite z-score in assay [1] was -0.22 (inactive); in the assay on XIP peptide (Xip251-270), 0.335. Moreover, the figures for the z-score in assay [2] and in assay [3] were -0.212 and -3.21 (inactive), respectively.

Take `COC(=O)[C@@H]1CC[C@H](C)[C@@H](c2ccc(C)cc2)N1C(=O)c1ccc(C=NOC[C@H]2O[C@H](c3ccccc3)C=C[C@@H]2Oc2ccc(OC)cc2)cc1`: the composite z-score in assay [1] is 0.176 (inactive); in the assay on XIP peptide (Xip251-270) it was 0.313. The results for the z-score in assay [2] and in assay [3] were -1.14 and -0.0628 (inactive), respectively.

With `O=C(NN=C1C[C@@H](O)[C@@H](O)[C@@H]2[C@@H]3C(=O)N(c4ccc(F)cc4F)C(=O)[C@@H]3CC[C@H]12)OCc1ccccc1`, the composite z-score is 0.081 (inactive) in assay [1] and 0.653 in the assay on XIP peptide (Xip251-270). Also, the z-score is -0.131 in assay [2] and -5.87 (inactive) in assay [3].

For the molecule `CCOC(=O)[C@H](Cc1ccccc1)NC(=O)CCC1CC(OC(=O)NCc2cccc3ccccc23)CC2(CCCC(COC(=O)NCc3ccc4c(c3)OCO4)O2)O1` (stereo not given in full), the composite z-score was -0.322 (inactive) in assay [1] and 0.818 in the assay with XIP peptide (Xip251-270). Moreover, the results for the z-score in assay [2] and in assay [3] were 0.721 and -3.19 (inactive), respectively.

Take `CCOC(=O)CCN1C(=O)[C@H]2[C@H]3[C@H](O)[C@H](O)CC(=NNC(=O)OCc4ccccc4)[C@H]3CC[C@H]2C1=O`: the composite z-score in assay [1] is 0.0983 (inactive); in the assay on XIP peptide (Xip251-270) it was -0.0907. Moreover, the z-score is -0.873 in assay [2] and -3.59 (inactive) in assay [3].

Regarding `C=CC[C@@H]1C=C[C@H](ON=C(C)CCN2CCCc3nc(C)c(C)cc32)[C@@H](CO)O1`, the composite z-score was 1.59 (inactive) in assay [1] and 0.241 in the assay on XIP peptide (Xip251-270). Also, the figures for the z-score in assay [2] and in assay [3] were -2.16 and -7.32 (inactive), respectively.

For `O=C1[C@H]2CCn3c(=O)n(Cc4cc5c(cc4Cl)OCO5)c(=O)n3[C@H]2[C@H](O)[C@@H]2O[C@H]12`, the composite z-score was 0.188 (inactive) in assay [1] and 0.639 in the assay with XIP peptide (Xip251-270). The z-score in assay [2] is 0.0829; in assay [3], -0.543 (inactive).

`COC(OC)[C@@H](C)[C@H](OC)[C@@H](C)[C@H](OC)c1ccccc1`: the values for the composite z-score (in assay [1]; in the assay on XIP peptide (Xip251-270)) were -0.17 (inactive) and -0.0245, respectively. The z-score is 0.129 in assay [2] and -0.402 (inactive) in assay [3].

For the molecule `CO[C@@H]1C=CCC(=O)N[C@@H](C)C(=O)OC[C@@H](NS(=O)(=O)c2ccc(C)cc2)[C@H](C)C=CCC(=O)OC[C@H]1C`, the composite z-score in assay [1] is -0.778 (inactive); with XIP peptide (Xip251-270), 0.247. The z-score in assay [2] is 0.251; in assay [3], -1.06 (inactive).
